Experimental data as given in PubChem BioAssay AID1159580 (chemical genetic matrix, 2015).
Several values for one entry are separate records, joined by “and”; a condition that tells them apart may be missing. Equal entries are not always repeated. In all, about 5,500 compounds went through this assay and about 2,000 (36%) were called active. Another 18% or so got no clear call; they are omitted. Cut-off read from the data, not from the text of the source: active = normalized growth mostly below about 0.91 (no sharp cut-off); inconclusive = no clear call, values can overlap the other calls; inactive = mostly above about 0.92. Some of the results follow.

Experiment: chemical genetic growth profiling, strain panel (AID 1159580);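 note: tested at 20 µM; growth read once vehicle control cultures reached saturation at 30 °C; 1 = growth at the plate median or of vehicle wells; lower values mean less growth of the strain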
Conditions: S. cerevisiae deletion strains, growth OD

Measured: normalized growth

CNC(C)[C@@H]1CC[C@@H](N)[C@@H](OC2[C@@H](N)C[C@@H](N)[C@H](OC3OC[C@](C)(O)[C@H](NC)[C@H]3O)[C@H]2O)O1 (stereo partly drawn)
inactive: locus YAL013W, strain DEP1, stronger effect = lower value 1.02 | locus YAL021C, strain ccr4, stronger effect = lower value 1.02 | locus YAL026C, strain drs2, stronger effect = lower value 0.997 | locus YAL030W, strain snc1, stronger effect = lower value 0.998 | locus YBL061C, strain skt5, stronger effect = lower value 0.977 | locus YBR009C, strain hhf1, stronger effect = lower value 1.01 | locus YBR021W, strain FUR4, stronger effect = lower value 1.02 | locus YBR023C, strain chs3, stronger effect = lower value 0.988 | locus YBR171W, strain sec66, stronger effect = lower value 0.986 | locus YBR229C, strain ROT2, stronger effect = lower value 1.02 | locus YBR231C, strain swc5, stronger effect = lower value 0.982 | locus YBR279W, strain paf1, stronger effect = lower value 0.991 | locus YCL011C, strain gbp2, stronger effect = lower value 1.01 | locus YCL016C, strain dcc1, stronger effect = lower value 1 | locus YCL029C, strain bik1, stronger effect = lower value 1.01 | locus YCL069W, strain vba3, stronger effect = lower value 0.992 | locus YCR088W, strain abp1, stronger effect = lower value 0.999 | locus YDL005C, strain med2, stronger effect = lower value 0.98 | locus YDL035C, strain GPR1, stronger effect = lower value 1.01 | locus YDL040C, strain nat1, stronger effect = lower value 0.994 | locus YDL074C, strain BRE1, stronger effect = lower value 1.03 | locus YDL101C, strain DUN1, stronger effect = lower value 1.01 | locus YDL134C, strain PPH21, stronger effect = lower value 1 | locus YDL185W, strain tfp1, stronger effect = lower value 1.02 | locus YDL192W, strain arf1, stronger effect = lower value 1.04 | locus YDR001C, strain nth1, stronger effect = lower value 0.988 | locus YDR069C, strain doa4, stronger effect = lower value 0.988 | locus YDR101C, strain arx1, stronger effect = lower value 0.992 | locus YDR137W, strain rgp1, stronger effect = lower value 1.01 | locus YDR150W, strain NUM1, stronger effect = lower value 1.01 | locus YDR159W, strain sac3, stronger effect = lower value 0.995 | locus YDR162C, strain NBP2, stronger effect = lower value 1.01 | locus YDR195W, strain ref2 0.947 | locus YDR297W, strain sur2, stronger effect = lower value 0.983 | locus YDR318W, strain mcm21, stronger effect = lower value 1.02 | locus YDR334W, strain swr1, stronger effect = lower value 0.98 | locus YDR335W, strain msn5, stronger effect = lower value 0.98 | locus YDR388W, stronger effect = lower value 1.01 | locus YDR392W, strain spt3, stronger effect = lower value 1.03 | locus YDR502C, strain sam2, stronger effect = lower value 1.05 | locus YEL003W, strain gim4, stronger effect = lower value 0.975 | locus YEL037C, strain rad23, stronger effect = lower value 0.995 | locus YEL061C, strain CIN8 (second series), stronger effect = lower value 0.982 | locus YEL061C, strain CIN8, stronger effect = lower value 1.02 | locus YER015W, strain faa2, stronger effect = lower value 0.993 | locus YER016W, strain bim1, stronger effect = lower value 0.979 | locus YER110C, stronger effect = lower value 1.02 | locus YER111C, strain swi4, stronger effect = lower value 0.976 | locus YER155C, strain BEM2 (second series), stronger effect = lower value 0.997 | locus YER155C, strain BEM2, stronger effect = lower value 1.01 | locus YER167W, strain BCK2, stronger effect = lower value 1.01 | locus YFR010W, strain ubp6, stronger effect = lower value 0.98 | locus YGL078C, strain dbp3, stronger effect = lower value 1.02 | locus YGL086W, strain mad1, stronger effect = lower value 1.01 | locus YGL167C, strain pmr1, stronger effect = lower value 0.982 | locus YGL173C, strain kem1, stronger effect = lower value 0.974 | locus YGL227W, strain vid30, stronger effect = lower value 0.987 | locus YGL240W, strain doc1, stronger effect = lower value 0.99 | locus YGL248W, strain PDE1, stronger effect = lower value 1.01 | locus YGL253W, strain hxk2, stronger effect = lower value 0.987 | locus YGR135W, strain pre9, stronger effect = lower value 1.05 | locus YGR229C, strain SMI1, stronger effect = lower value 1.01 | locus YGR252W, strain gcn5, stronger effect = lower value 1.04 | locus YHR013C, strain ard1, stronger effect = lower value 1.02 | locus YHR027C, strain rpn1, stronger effect = lower value 1 | locus YHR030C, strain SLT2, stronger effect = lower value 1.02 and 0.984 | locus YHR079C, strain IRE1 (second series), stronger effect = lower value 1.02 | locus YHR079C, strain IRE1, stronger effect = lower value 1.01 | locus YHR094C, strain hxt1, stronger effect = lower value 1.01 | locus YHR129C, strain ARP1, stronger effect = lower value 1 | locus YHR142W, strain chs7, stronger effect = lower value 0.971 | locus YHR200W, strain rpn10, stronger effect = lower value 1.03 | locus YIL066C, strain RNR3, stronger effect = lower value 1.01 | locus YIL073C, strain SPO22, stronger effect = lower value 1.04 | locus YIL125W, strain kgd1, stronger effect = lower value 1.02 | locus YIR030C, strain dcg1, stronger effect = lower value 1.03 | locus YJL092W, strain hpr5, stronger effect = lower value 0.993 | locus YJL095W, strain BCK1 (second series), stronger effect = lower value 0.993 | locus YJL095W, strain BCK1, stronger effect = lower value 1.02 and 1 | locus YJL115W, strain asf1, stronger effect = lower value 0.982 | locus YJL129C, strain trk1, stronger effect = lower value 0.964 | locus YJL134W, strain LCB3, stronger effect = lower value 1.02 | locus YJL154C, strain vps35, stronger effect = lower value 0.999 | locus YJL164C, strain tpk1, stronger effect = lower value 1.01 | locus YJL166W, strain qcr8, stronger effect = lower value 0.984 | locus YJL168C, strain set2, stronger effect = lower value 1.02 | locus YJL187C, strain SWE1 (second series), stronger effect = lower value 1.01 | locus YJL187C, strain SWE1, stronger effect = lower value 0.992 | locus YJR043C, strain POL32, stronger effect = lower value 0.996 | locus YJR066W, strain TOR1, stronger effect = lower value 0.999 | locus YJR075W, strain HOC1, stronger effect = lower value 1.03 | locus YKL009W, strain mrt4, stronger effect = lower value 1.01 | locus YKL068W, stronger effect = lower value 1.01 | locus YKL085W, strain MDH1 (second series), stronger effect = lower value 1.02 | locus YKL085W, strain MDH1, stronger effect = lower value 1.02 | locus YKL160W, strain elf1, stronger effect = lower value 0.977 | locus YKL190W, strain CNB1, stronger effect = lower value 1.02 | locus YKR001C, strain vps1, stronger effect = lower value 1.02 | locus YKR026C, strain gcn3, stronger effect = lower value 1 | locus YKR091W, strain srl3, stronger effect = lower value 0.986 | locus YLL001W, strain dnm1, stronger effect = lower value 0.972 | locus YLL026W, stronger effect = lower value 0.996 | locus YLL041C, strain sdh2, stronger effect = lower value 0.995 | locus YLR027C, strain aat2, stronger effect = lower value 0.991 | locus YLR039C, strain RIC1, stronger effect = lower value 1.08 | locus YLR058C, strain SHM2, stronger effect = lower value 1.03 | locus YLR102C, strain apc9, stronger effect = lower value 1.03 | locus YLR113W, strain HOG1, stronger effect = lower value 0.987 | locus YLR221C, strain rsa3, stronger effect = lower value 0.99 | locus YLR258W, strain gsy2, stronger effect = lower value 1 | locus YLR262C, strain YPT6 (second series), stronger effect = lower value 0.977 | locus YLR262C, strain YPT6, stronger effect = lower value 1.05 | locus YLR268W, strain sec22, stronger effect = lower value 1.01 | locus YLR320W, strain mms22, stronger effect = lower value 1 | locus YLR330W, strain CHS5, stronger effect = lower value 1.01 | locus YLR342W, strain FKS1 (second series), stronger effect = lower value 0.996 | locus YLR342W, strain FKS1, stronger effect = lower value 0.977 | locus YLR357W, strain rsc2, stronger effect = lower value 0.991 | locus YLR370C, strain arc18, stronger effect = lower value 0.984 | locus YLR371W, strain rom2, stronger effect = lower value 1.01 | locus YLR384C, strain iki3, stronger effect = lower value 0.992 | locus YLR418C, strain cdc73, stronger effect = lower value 1.02 | locus YML016C, strain PPZ1, stronger effect = lower value 1.01 | locus YML032C, strain rad52, stronger effect = lower value 1.02 | locus YML120C, strain ndi1, stronger effect = lower value 0.996 | locus YML124C, strain tub3, stronger effect = lower value 1.01 | locus YMR058W, strain fet3, stronger effect = lower value 0.994 | locus YMR078C, strain ctf18, stronger effect = lower value 1.02 | locus YMR125W, strain sto1, stronger effect = lower value 0.979 | locus YMR129W, stronger effect = lower value 1 | locus YMR205C, strain PFK2, stronger effect = lower value 0.987 | locus YMR223W, strain ubp8, stronger effect = lower value 1.04 | locus YMR231W, strain pep5, stronger effect = lower value 0.988 | locus YMR263W, strain SAP30, stronger effect = lower value 1.01 | locus YMR307W, strain GAS1, stronger effect = lower value 1 | locus YNL067W, strain RPL9B, stronger effect = lower value 1.02 | locus YNL071W, strain lat1, stronger effect = lower value 0.996 | locus YNL153C, strain GIM3, stronger effect = lower value 1.01 | locus YNL183C, strain NPR1, stronger effect = lower value 0.97 | locus YNL209W, strain ssb2, stronger effect = lower value 1 | locus YNL233W, strain BNI4, stronger effect = lower value 1.01 | locus YNL248C, strain rpa49, stronger effect = lower value 1.02 | locus YNL250W, strain rad50, stronger effect = lower value 1.05 | locus YNL271C, strain bni1, stronger effect = lower value 1.03 | locus YNL298W, strain CLA4, stronger effect = lower value 1.02 | locus YNL307C, strain MCK1, stronger effect = lower value 1.03 | locus YNL322C, strain KRE1 (second series), stronger effect = lower value 0.988 | locus YNL322C, strain KRE1, stronger effect = lower value 1.02 | locus YNR049C, strain mso1, stronger effect = lower value 0.986 | locus YNR052C, strain pop2, stronger effect = lower value 1.02 | locus YOL006C, strain TOP1, stronger effect = lower value 1.06 | locus YOL012C, strain htz1 0.693 | locus YOL147C, strain pex11, stronger effect = lower value 1.02 | locus YOR001W, strain rrp6, stronger effect = lower value 0.985 | locus YOR061W, strain CKA2, stronger effect = lower value 1.01 | locus YOR069W, strain VPS5, stronger effect = lower value 1.01 | locus YOR070C, strain gyp1, stronger effect = lower value 0.987 | locus YOR080W, strain dia2, stronger effect = lower value 0.982 | locus YOR083W, strain WHI5, stronger effect = lower value 0.977 | locus YOR106W, strain vam3, stronger effect = lower value 0.983 | locus YOR136W, strain idh2, stronger effect = lower value 1.02 | locus YOR144C, strain elg1, stronger effect = lower value 1.01 | locus YOR184W, strain ser1, stronger effect = lower value 1.03 | locus YOR231W, strain MKK1, stronger effect = lower value 0.976 | locus YOR265W, strain rbl2, stronger effect = lower value 0.987 | locus YOR270C, strain vph1, stronger effect = lower value 0.996 | locus YOR290C, strain snf2, stronger effect = lower value 1.01 | locus YOR316C, strain cot1, stronger effect = lower value 1.02 | locus YPL051W, strain arl3, stronger effect = lower value 0.982 | locus YPL078C, strain atp4, stronger effect = lower value 0.973 | locus YPL106C, strain sse1, stronger effect = lower value 1 | locus YPL240C, strain hsp82, stronger effect = lower value 0.99 | locus YPL256C, strain CLN2, stronger effect = lower value 0.988 | locus YPR119W, strain clb2, stronger effect = lower value 1.03 | locus YPR141C, strain kar3, stronger effect = lower value 1.02 | locus YPR163C, strain tif3, stronger effect = lower value 1.02 | locus YPR167C, strain met16, stronger effect = lower value 1.02 | strain wtn01, stronger effect = lower value 1.01
